Measurements: PubChem BioAssay (NCI)
About 83,000 compounds went through this panel and 20% of them were active in at least one assay; those are over-represented in the sample as a whole.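 Results are percent growth after 48 hours of single-concentration exposure. 100 means growth as in untreated cells, lower positive values show inhibition; negative values down to -100 show cell death.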 The source made the active and inactive calls. How the source made its calls: active means growth percent below 10; inactive means the rest.

Assays:
Test in all cases: NCI-60 one-dose screen, 48 h (100 = growth as untreated, 0 = no growth, -100 = all killed)
Settings in all cases: 10 µM unless noted
NCI-H23 lung = test system: NCI-H23 lung
NCI-H226 lung = test system: NCI-H226 lung
NCI-H322M lung = test system: NCI-H322M lung
HOP-62 NSCLC = test system: HOP-62 NSCLC
NCI-H460 lung = test system: NCI-H460 lung
HOP-92 NSCLC = test system: HOP-92 NSCLC
NCI-H522 lung = test system: NCI-H522 lung
A549/ATCC NSCLC = test system: A549/ATCC NSCLC
786-0 renal = test system: 786-0 renal
COLO 205 colon = test system: COLO 205 colon

Measured: growth

CN(C)CCC(=O)C1CC1
inactive: NCI-H23 lung 97% | NCI-H226 lung 102% | NCI-H322M lung 98.4% | HOP-62 NSCLC 91.2% | NCI-H460 lung 103% | HOP-92 NSCLC 101% | NCI-H522 lung 97.1% | A549/ATCC NSCLC 103% | 786-0 renal 99.4% | COLO 205 colon 112%

CNC(=O)c1cc(Oc2ccc3c(c2)sc2nc(-c4cc(C(F)(F)F)cc(C(F)(F)F)c4)cn23)ccn1
inactive: NCI-H23 lung 44.8% | NCI-H226 lung 26.8% | NCI-H322M lung 89.8% | HOP-62 NSCLC 25.4% | NCI-H460 lung 38.3% | HOP-92 NSCLC 27% | NCI-H522 lung 35% | A549/ATCC NSCLC 39.5% | 786-0 renal 61.3% | COLO 205 colon 55.3%

CCCCCc1ccc(S(=O)(=O)Nc2ccc3nc(N)oc3c2)cc1
inactive: NCI-H23 lung 40.2% | NCI-H226 lung 46.3% | NCI-H322M lung 96.9% | HOP-62 NSCLC 78.5% | NCI-H460 lung 60.8% | HOP-92 NSCLC 19.5% | NCI-H522 lung 43.7% | A549/ATCC NSCLC 53.2% | 786-0 renal 72.4% | COLO 205 colon 72.4%

COc1ccccc1S(=O)(=O)Nc1ccc2c3c(cc(CCC(=O)NCCCCNc4cccc5c4C(=O)N(C4CCC(=O)NC4=O)C5=O)cc13)C(=O)N2C (stereo not given)
active: NCI-H226 lung -0.85% | NCI-H322M lung -3.45% | HOP-62 NSCLC 2.74% | HOP-92 NSCLC -10.7% | COLO 205 colon 2.62%
inactive: NCI-H23 lung 70.3% | NCI-H460 lung 97.8% | NCI-H522 lung 26.2% | A549/ATCC NSCLC 56.1% | 786-0 renal 20.4%

COc1ccc(N=C2NN=C(c3c[nH]c4ccccc34)CS2)cc1OC
active: NCI-H522 lung -34.1%
inactive: NCI-H23 lung 67.7% | NCI-H226 lung 80.6% | NCI-H322M lung 70% | HOP-62 NSCLC 50.5% | NCI-H460 lung 26.9% | HOP-92 NSCLC 19.6% | A549/ATCC NSCLC 55% | 786-0 renal 54.8% | COLO 205 colon 57.9%

COc1cc2c3c(c4c5ccccc5[nH]c4c2c(OC)c1OC)C(=O)N(CCN1CCCCC1)C3=O
active: NCI-H460 lung -48.3% | A549/ATCC NSCLC -63.3% | 786-0 renal -85.9%
inactive: NCI-H23 lung 17.5% | NCI-H226 lung 28.2% | NCI-H322M lung 32% | HOP-62 NSCLC 41.7% | HOP-92 NSCLC 48.7% | NCI-H522 lung 36.3% | COLO 205 colon 28.3%

COc1ccc2c(c1)c(-c1nc(-c3ccc4ccccc4c3)cs1)cn2C
inactive: NCI-H23 lung 87.1% | NCI-H226 lung 85.3% | NCI-H322M lung 85.1% | HOP-62 NSCLC 90.4% | NCI-H460 lung 98.4% | HOP-92 NSCLC 93% | NCI-H522 lung 79.2% | A549/ATCC NSCLC 82.6% | 786-0 renal 75.4% | COLO 205 colon 84%

C#COc1cccc(Nc2ncnc3cc(NC(=O)[C@H](C)Cl)ccc23)c1
inactive: NCI-H23 lung 18.5% [6.25 µM] | NCI-H226 lung 41.7% [6.25 µM] | NCI-H322M lung 30% [6.25 µM] | HOP-92 NSCLC 81.5% [6.25 µM] | 786-0 renal 14.2% [6.25 µM] | COLO 205 colon 12.2% [6.25 µM]
active: HOP-62 NSCLC 7.33% [6.25 µM] | NCI-H460 lung 3.29% [6.25 µM] | NCI-H522 lung -46.2% [6.25 µM] | A549/ATCC NSCLC 2.95% [6.25 µM]

CCOC(=O)c1c(C)nc2c(c1N)C(=O)C(=O)N2Cc1ccc(OC)cc1
inactive: NCI-H23 lung 59.6% | NCI-H226 lung 90.8% | NCI-H322M lung 99.5% | HOP-62 NSCLC 40.1% | NCI-H460 lung 101% | HOP-92 NSCLC 39.6% | NCI-H522 lung 41.3% | A549/ATCC NSCLC 88% | 786-0 renal 39.7% | COLO 205 colon 123%

N=C(N)c1ccc(-c2ccc(-c3ccccc3)o2)o1
active: NCI-H460 lung 6.8% | COLO 205 colon -73.1%
inactive: NCI-H23 lung 49.6% | NCI-H226 lung 78.5% | NCI-H322M lung 60.3% | HOP-62 NSCLC 46.9% | HOP-92 NSCLC 24.2% | NCI-H522 lung 50.5% | A549/ATCC NSCLC 26.2% | 786-0 renal 33.4%

COc1ccc(C2CC(c3ccccc3)=NN2C(=O)c2cc(OC)c(OC)c(OC)c2)cc1O (stereo not given)
inactive: NCI-H23 lung 35.6% | NCI-H226 lung 27.4% | NCI-H322M lung 57.5% | HOP-62 NSCLC 49.4% | HOP-92 NSCLC 28% | A549/ATCC NSCLC 29.5% | 786-0 renal 20.4% | COLO 205 colon 71%
active: NCI-H460 lung 6.52% | NCI-H522 lung -3.83%

Cc1nc2sc(C(=O)Nc3ccccn3)c(N)c2cc1C(C)O (stereo not given)
inactive: NCI-H23 lung 84.3% | NCI-H226 lung 85.8% | NCI-H322M lung 83.1% | HOP-62 NSCLC 63.9% | NCI-H460 lung 80.2% | HOP-92 NSCLC 74.3% | NCI-H522 lung 59.9% | A549/ATCC NSCLC 82% | 786-0 renal 82.1% | COLO 205 colon 75.1%
